{"source": "the supplement of paper PMC12024424", "note": "Where a name gives a salt, the structure may show the parent alone."}
{"system": "Staphylococcus aureus Sa2 (MRSA, cystic fibrosis isolate)", "assay": "growth reduction vs untreated control (OD550); higher = stronger antibacterial activity", "conditions": "0.1 mM; 24 h", "description": "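Single-dose screen of the MedChem Express Drug Repurposing Library (0.1 mM, 1% DMSO) against planktonic MRSA S. aureus Sa2 (CF isolate) in TSB in 96-well plates, 37 °C aerobic, 24 h. Assays were run in triplicate and repeated twice.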", "units": {"growth reduction": "%"}}
{"smiles": "C#C[C@]1(O)CC[C@H]2[C@@H]3CCc4cc(OC5CCCC5)ccc4[C@H]3CC[C@@]21C", "note": "[Quinestrol]", "growth reduction": 100}
{"smiles": "CN1C(=O)[C@@H](NC(=O)c2n[nH]c(Cc3ccccc3)n2)COc2ccccc21", "growth reduction": 90.3}
{"smiles": "C=CCNc1c(O)cc2c(O)c1C[C@@H](C)C[C@H](OC)[C@H](O)[C@@H](C)/C=C(\\C)[C@H](OC(N)=O)[C@@H](OC)/C=C\\C=C(/C)C(=O)N2", "note": "[Retaspimycin (Hydrochloride)]", "growth reduction": 100}
{"smiles": "OC1(c2ccc(Cl)c(C(F)(F)F)c2)CCN(CCCC(c2ccc(F)cc2)c2ccc(F)cc2)CC1", "note": "[Penfluridol]", "growth reduction": 100}
{"smiles": "O=C(c1ccc(OCCN2CCCCC2)cc1)c1c(-c2ccc(O)cc2)sc2cc(O)ccc12", "note": "[Raloxifene (hydrochloride)]", "growth reduction": 99.8}
{"smiles": "CC(C)(C(=O)NCC(F)(F)C(F)(F)F)C(=O)N[C@@H]1C(=O)Nc2ccccc2-c2ccccc21", "growth reduction": 100}
{"smiles": "COc1cc([C@H]2C(C#N)=C(N)Oc3c2ccc(N)c3N)cc(Br)c1OC", "note": "[Crolibulin]", "growth reduction": 98.1}
{"smiles": "CCCCCOc1ccccc1/C(=C\\SC)n1ccnc1", "note": "[Neticonazole]", "growth reduction": 100}
{"smiles": "CCN(CC)CC#CCOC(=O)C(O)(c1ccccc1)C1CCCCC1", "note": "(configuration not stated) [Oxybutynin (chloride)]", "growth reduction": 94.3}
{"smiles": "O=C(O)Cc1ccccc1Nc1c(Cl)cccc1Cl", "note": "[Diclofenac (diethylamine)]", "growth reduction": 100}
{"smiles": "O=C(NC(=Nc1cc(C(F)(F)F)[nH]n1)Nc1cc(F)cc(Cl)c1)c1cccc(Cl)c1", "note": "[Parimifasor]", "growth reduction": 100}
{"smiles": "NC(=O)[C@@H]1CC[C@@H]2CN1C(=O)N2OS(=O)(=O)O", "note": "[Avibactam (sodium)]", "growth reduction": 96.6}
{"smiles": "O=C(c1ccc(F)c(F)c1Nc1ccc(I)cc1F)N1CC(O)([C@@H]2CCCCN2)C1", "note": "[Cobimetinib]", "growth reduction": 100}
{"smiles": "COc1cc(C)c2c(Oc3cccc(C(F)(F)F)c3)c(OC)cc(NC(C)CCCN)c2n1", "note": "(configuration not stated) [Tafenoquine (Succinate)]", "growth reduction": 100}
{"smiles": "CN1CCCN=C1/C=C/c1cccs1", "note": "[Pyrantel (pamoate)]", "growth reduction": 91.6}
{"smiles": "Cc1c(C)c2c(c(C)c1O)CCC(C)(COc1ccc(CC3SC(=O)NC3=O)cc1)O2", "note": "(configuration not stated) [Troglitazone]", "growth reduction": 97.5}
{"smiles": "C=CC(=O)N1CC[C@@H](Oc2nc(Nc3ccc(N4CCC(N5CCN(C)CC5)CC4)cc3)c(C(N)=O)nc2CC)C1", "note": "[Naquotinib (mesylate)]", "growth reduction": 99.6}
{"smiles": "Clc1ccccc1C(c1ccccc1)(c1ccccc1)n1ccnc1", "note": "[Clotrimazole]", "growth reduction": 100}
{"smiles": "CCCCCCCCCCCC1=C(O)C(=O)C=C(O)C1=O", "note": "[Embelin]", "growth reduction": 100}
{"smiles": "CN[C@H]1CC[C@@H](c2ccc(Cl)c(Cl)c2)c2ccccc21", "note": "[Sertraline (hydrochloride)]", "growth reduction": 100}
{"smiles": "CC(C)(C)C(=O)Oc1ccc(S(=O)(=O)Nc2ccccc2C(=O)NCC(=O)O)cc1", "note": "[Sivelestat (sodium)]", "growth reduction": 92.9}
{"smiles": "C[C@H](Nc1cc(-c2cnn(C)c2)cc(Nc2cnccn2)n1)c1ccc(F)cc1", "note": "[Ilginatinib]", "growth reduction": 100}
{"smiles": "O=C(Nc1ncc(SCCN2CCCC2)s1)[C@]1(c2ccc(S(=O)(=O)C3CC3)cc2)C[C@H]1C1CCCCC1", "note": "[Globalagliatin]", "growth reduction": 100}
{"smiles": "C[C@H](CCC(=O)O)[C@H]1CC[C@H]2[C@@H]3[C@H](O)C[C@@H]4C[C@H](O)CC[C@]4(C)[C@H]3CC[C@]12C", "note": "[Chenodeoxycholic Acid]", "growth reduction": 99}
{"smiles": "C#C[C@]1(O)CC[C@H]2[C@@H]3CCc4cc(OC)ccc4[C@H]3CC[C@@]21C", "note": "[Mestranol]", "growth reduction": 92.6}
{"smiles": "CN(C)C(=O)/C=C/CNCCOc1ccc(/C(=C(/CC(F)(F)F)c2ccccc2)c2ccc3[nH]nc(F)c3c2)cn1", "growth reduction": 100}
{"smiles": "CC1CS(=O)(=O)CCN1/N=C/c1ccc([N+](=O)[O-])o1", "note": "(configuration not stated) [Nifurtimox]", "growth reduction": 100}
{"smiles": "N[C@@H]1CC[C@@H](c2ccc(Cl)c(Cl)c2)c2ccccc21", "note": "[Dasotraline (hydrochloride)]", "growth reduction": 100}
{"smiles": "C1=N/C2=N/c3ccc(OCCN4CCCC4)c(c3)COC/C=C/COCc3cccc(c3)C(=C1)N2", "note": "[Pacritinib]", "growth reduction": 100}
{"smiles": "O=C(O)Cc1cc(I)c(Oc2ccc(O)c(I)c2)c(I)c1", "note": "[Tiratricol]", "growth reduction": 100}
{"smiles": "O=C(O)c1cc(-c2ccc(F)cc2F)ccc1O", "note": "[Diflunisal]", "growth reduction": 93.6}
{"smiles": "C#C[C@]1(O)CC[C@H]2[C@@H]3CCC4=CCCC[C@@H]4[C@H]3C(=C)C[C@@]21CC", "note": "[Desogestrel]", "growth reduction": 99.4}
{"smiles": "CCCCCCCOc1ccc(CCC(N)(CO)CO)cc1C(F)(F)F", "note": "[Amiselimod (hydrochloride)]", "growth reduction": 100}
{"smiles": "Clc1ccc(COC(Cn2ccnc2)c2ccc(Cl)cc2Cl)c(Cl)c1", "note": "(configuration not stated) [Miconazole (nitrate)]", "growth reduction": 100}
{"smiles": "CC1(C)CC[C@]2(C(=O)O)CC[C@]3(C)[C@H](C(=O)C=C4[C@@]5(C)C=C(C#N)C(=O)C(C)(C)[C@@H]5CC[C@]43C)[C@@H]2C1", "note": "[Bardoxolone]", "growth reduction": 100}
{"smiles": "CC(C)C[C@@H](C(=O)N[C@H](C(=O)OC1CCCC1)c1ccccc1)[C@H](O)C(=O)NO", "note": "[Tosedostat]", "growth reduction": 100}
{"smiles": "Cc1ncc(NC(=O)c2ccc(CN3CCN(C)CC3)c(C(F)(F)F)c2)cc1Nc1nccc(-c2cccnc2)n1", "note": "[Flumatinib]", "growth reduction": 100}
